According to ChEMBL document CHEMBL3988442, “University of Dundee, Small-Polar-MMV Screening Library” (2021):
For some assays here: Entries with a potency or affinity are not part of this list.

Experiments:
Design in all cases: scale not given: direction of the effect not stated beside the values
[1] = target: Protein translocase subunit SecA (Escherichia coli (strain K12)) (UniProt P10408); assay: Assay to Identify E. coli SecA ATPase Inhibitors; format: functional; settings: 30 µM
[2] = target: T1, Ubiquitin-activating enzyme e1, putative (Leishmania donovani (strain BPK282A1)) (UniProt E9BSI1); assay: Leishmania donovani Ubiquitin Activating Enzyme (LdE1); format: functional; settings: 30 µM
T1 sequence (whole entry): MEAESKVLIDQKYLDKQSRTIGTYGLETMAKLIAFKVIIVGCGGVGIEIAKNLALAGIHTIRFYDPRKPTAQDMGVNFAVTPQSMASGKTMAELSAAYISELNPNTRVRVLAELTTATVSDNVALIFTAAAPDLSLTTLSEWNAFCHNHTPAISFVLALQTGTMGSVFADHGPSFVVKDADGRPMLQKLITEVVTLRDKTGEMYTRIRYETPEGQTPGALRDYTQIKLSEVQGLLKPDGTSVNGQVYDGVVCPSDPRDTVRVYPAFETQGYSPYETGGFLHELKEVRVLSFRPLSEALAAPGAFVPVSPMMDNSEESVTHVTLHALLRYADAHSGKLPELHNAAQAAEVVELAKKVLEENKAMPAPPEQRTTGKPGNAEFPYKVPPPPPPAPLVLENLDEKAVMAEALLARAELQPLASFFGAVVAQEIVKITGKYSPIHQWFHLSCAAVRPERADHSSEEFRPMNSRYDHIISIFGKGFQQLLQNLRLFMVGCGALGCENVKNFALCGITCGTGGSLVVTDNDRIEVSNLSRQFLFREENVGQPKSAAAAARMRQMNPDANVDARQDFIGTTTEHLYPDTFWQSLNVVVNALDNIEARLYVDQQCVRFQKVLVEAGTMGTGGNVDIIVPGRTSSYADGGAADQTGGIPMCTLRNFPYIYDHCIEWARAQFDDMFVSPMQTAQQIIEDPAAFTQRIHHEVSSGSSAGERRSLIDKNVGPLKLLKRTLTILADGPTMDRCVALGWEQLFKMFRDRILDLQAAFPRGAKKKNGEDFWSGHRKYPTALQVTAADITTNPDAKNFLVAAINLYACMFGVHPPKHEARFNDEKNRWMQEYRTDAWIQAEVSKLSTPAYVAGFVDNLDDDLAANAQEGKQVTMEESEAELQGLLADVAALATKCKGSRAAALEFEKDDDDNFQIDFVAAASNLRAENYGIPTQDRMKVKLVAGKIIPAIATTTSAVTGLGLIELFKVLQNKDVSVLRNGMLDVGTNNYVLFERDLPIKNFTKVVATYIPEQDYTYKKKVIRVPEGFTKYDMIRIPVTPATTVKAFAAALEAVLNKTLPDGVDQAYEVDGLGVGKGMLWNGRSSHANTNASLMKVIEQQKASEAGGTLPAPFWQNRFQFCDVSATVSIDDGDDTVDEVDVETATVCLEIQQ

[3] = target: AMP-activated protein kinase, AMPK (Homo sapiens) (UniProt P54646+O43741+P54619+Q9UGJ0+Q9Y478+Q13131+Q9UGI9); assay: AMP-dependent Kinase enzyme assay. An in vitro enzyme assay that detects ADP turnover that is directly proportional to AMPK activity. This uses naive AMPK that is activated during the assay with MK-8722; format: functional; settings: 30 µM
[4] = target: Sialic acid-binding Ig-like lectin 9 (Homo sapiens) (UniProt Q9Y336); assay: Hs-Siglec9 ALPHAscreen SOP 20170721; settings: 10 µM
Trypanosoma cruzi = assay: Trypanosoma cruzi phosphomannomutase and mannose-1-phosphate guanylyltransferase assay; format: functional; settings: 10 µM
[5] = target: T2, Arginase-2, mitochondrial (Homo sapiens) (UniProt P78540); assay: in vitro enzyme assay to detect the production of urea directly proportional to the activity of Arginase II; format: functional; settings: 33.3 µM; further: in the data most compounds retested in dose-response had high values
T2 sequence (whole entry): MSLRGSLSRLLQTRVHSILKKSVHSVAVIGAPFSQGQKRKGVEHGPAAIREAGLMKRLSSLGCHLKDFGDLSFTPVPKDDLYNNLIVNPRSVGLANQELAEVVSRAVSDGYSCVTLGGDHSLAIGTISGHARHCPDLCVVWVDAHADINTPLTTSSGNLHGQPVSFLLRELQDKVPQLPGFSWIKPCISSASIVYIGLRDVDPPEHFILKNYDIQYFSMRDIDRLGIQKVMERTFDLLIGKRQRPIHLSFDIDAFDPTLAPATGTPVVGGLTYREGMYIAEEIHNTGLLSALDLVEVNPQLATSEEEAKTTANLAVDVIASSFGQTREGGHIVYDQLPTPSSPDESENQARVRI

[6] = target: T3, Proteasome subunit beta (Trypanosoma cruzi) (UniProt O96673); assay: Trypanosoma cruzi proteasome chymotrypsin-like activity (TcProtChymo) assay.; further: in the data most compounds retested in dose-response had high values; format: functional; settings: 9.37 µM
T3 sequence (whole entry): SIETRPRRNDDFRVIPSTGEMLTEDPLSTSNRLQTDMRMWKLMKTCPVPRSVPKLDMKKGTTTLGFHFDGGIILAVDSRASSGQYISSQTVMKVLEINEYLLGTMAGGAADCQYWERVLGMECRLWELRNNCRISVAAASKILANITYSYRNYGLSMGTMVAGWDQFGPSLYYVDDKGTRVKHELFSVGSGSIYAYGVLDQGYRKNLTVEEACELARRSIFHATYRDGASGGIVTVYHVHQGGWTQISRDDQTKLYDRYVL

Homo sapiens = organism: Homo sapiens; assay: To identify inhibition of the IFN signalling (Jak-Stat) pathway via expression of an eGFP reporter gene under the control of an IFN-stimulated response element (ISRE) containing MxA promoter.; format: functional; settings: 30 µM
[7] = target: T4, Tyrosyl-tRNA synthetase, putative (Trypanosoma cruzi (strain CL Brener)) (UniProt Q4DSP6); assay: Trypanosoma cruzi tyrosyl tRNA synthetase (TcYRS) _High Tyrosine SOP; format: functional; settings: 30 µM; further: in the data most compounds retested in dose-response had high values
T4 sequence (whole entry): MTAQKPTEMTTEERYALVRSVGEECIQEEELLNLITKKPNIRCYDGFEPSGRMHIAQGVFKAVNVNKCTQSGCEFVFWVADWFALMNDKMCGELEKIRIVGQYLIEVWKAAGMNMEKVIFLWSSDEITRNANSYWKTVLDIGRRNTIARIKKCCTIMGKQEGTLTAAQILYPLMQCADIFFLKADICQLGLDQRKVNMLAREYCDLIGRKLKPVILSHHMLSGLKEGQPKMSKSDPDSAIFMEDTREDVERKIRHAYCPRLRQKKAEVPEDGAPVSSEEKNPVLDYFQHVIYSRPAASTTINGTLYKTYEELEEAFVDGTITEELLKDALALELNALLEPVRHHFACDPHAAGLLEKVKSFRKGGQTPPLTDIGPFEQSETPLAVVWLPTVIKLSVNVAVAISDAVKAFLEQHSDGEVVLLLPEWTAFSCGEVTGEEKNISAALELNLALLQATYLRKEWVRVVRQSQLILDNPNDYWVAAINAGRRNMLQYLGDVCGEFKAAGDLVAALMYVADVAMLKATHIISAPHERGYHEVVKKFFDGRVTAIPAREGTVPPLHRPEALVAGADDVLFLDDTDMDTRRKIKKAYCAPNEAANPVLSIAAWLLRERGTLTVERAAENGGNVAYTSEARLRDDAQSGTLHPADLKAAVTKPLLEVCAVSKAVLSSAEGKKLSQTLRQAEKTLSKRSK

[8] = target: T4, Tyrosyl-tRNA synthetase, putative (Trypanosoma cruzi (strain CL Brener)); assay: Trypanosoma cruzi tyrosyl tRNA synthetase (TcYRS) SOP; format: functional; settings: 30 µM
[9] = target: Chromo domain-containing protein 1 (Saccharomyces cerevisiae (strain ATCC 204508 / S288c) (Baker's yeast)) (UniProt P32657); assay: ScCHD-1 Enzyme Inhibition Assay; format: functional; settings: 30 µM; further: in the data most compounds retested in dose-response had high values
Chromo domain-containing protein 1 (Saccharomyces cerevisiae (strain ATCC 204508 / S288c) (Baker's yeast)), sequence (P32657 whole entry, the tested form may be a part): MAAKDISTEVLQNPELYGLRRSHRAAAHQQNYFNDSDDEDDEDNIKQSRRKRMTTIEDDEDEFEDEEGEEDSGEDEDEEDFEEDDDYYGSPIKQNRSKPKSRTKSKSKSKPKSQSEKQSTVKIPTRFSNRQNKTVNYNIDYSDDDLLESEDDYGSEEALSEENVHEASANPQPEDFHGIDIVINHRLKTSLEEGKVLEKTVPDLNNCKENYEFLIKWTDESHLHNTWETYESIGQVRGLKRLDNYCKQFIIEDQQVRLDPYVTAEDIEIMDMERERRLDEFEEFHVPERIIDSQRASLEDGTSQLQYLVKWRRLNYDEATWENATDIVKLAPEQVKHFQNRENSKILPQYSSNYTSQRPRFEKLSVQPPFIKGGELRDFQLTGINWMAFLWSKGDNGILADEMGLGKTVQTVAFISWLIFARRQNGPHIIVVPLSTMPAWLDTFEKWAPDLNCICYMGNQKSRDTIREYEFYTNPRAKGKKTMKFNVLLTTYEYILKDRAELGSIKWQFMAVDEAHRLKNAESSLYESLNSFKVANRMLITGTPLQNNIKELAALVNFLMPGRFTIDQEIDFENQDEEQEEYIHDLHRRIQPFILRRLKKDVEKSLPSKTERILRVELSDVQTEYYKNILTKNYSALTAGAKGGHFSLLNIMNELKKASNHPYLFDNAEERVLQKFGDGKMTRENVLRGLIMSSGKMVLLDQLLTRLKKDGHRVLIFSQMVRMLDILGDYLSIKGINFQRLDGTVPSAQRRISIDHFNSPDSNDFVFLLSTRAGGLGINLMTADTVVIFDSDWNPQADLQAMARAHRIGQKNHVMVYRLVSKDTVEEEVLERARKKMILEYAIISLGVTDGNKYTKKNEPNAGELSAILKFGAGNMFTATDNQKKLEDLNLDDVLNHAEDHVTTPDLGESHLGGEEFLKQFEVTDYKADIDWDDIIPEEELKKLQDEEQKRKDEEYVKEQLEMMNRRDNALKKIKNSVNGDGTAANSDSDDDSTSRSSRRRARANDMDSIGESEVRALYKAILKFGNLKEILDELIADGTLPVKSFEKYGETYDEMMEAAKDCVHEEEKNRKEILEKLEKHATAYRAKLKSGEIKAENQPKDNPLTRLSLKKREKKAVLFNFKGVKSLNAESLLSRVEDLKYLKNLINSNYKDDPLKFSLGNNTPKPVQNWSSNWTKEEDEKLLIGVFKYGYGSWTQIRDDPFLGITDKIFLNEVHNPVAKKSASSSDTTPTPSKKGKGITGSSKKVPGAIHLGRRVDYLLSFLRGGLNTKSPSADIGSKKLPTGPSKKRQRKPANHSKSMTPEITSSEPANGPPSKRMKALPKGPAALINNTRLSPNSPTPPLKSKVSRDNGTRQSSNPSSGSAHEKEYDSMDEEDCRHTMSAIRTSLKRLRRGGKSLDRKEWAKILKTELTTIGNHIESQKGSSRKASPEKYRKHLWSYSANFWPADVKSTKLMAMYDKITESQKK

Protein translocase subunit SecA (Escherichia coli (strain K12)), sequence (P10408 whole entry): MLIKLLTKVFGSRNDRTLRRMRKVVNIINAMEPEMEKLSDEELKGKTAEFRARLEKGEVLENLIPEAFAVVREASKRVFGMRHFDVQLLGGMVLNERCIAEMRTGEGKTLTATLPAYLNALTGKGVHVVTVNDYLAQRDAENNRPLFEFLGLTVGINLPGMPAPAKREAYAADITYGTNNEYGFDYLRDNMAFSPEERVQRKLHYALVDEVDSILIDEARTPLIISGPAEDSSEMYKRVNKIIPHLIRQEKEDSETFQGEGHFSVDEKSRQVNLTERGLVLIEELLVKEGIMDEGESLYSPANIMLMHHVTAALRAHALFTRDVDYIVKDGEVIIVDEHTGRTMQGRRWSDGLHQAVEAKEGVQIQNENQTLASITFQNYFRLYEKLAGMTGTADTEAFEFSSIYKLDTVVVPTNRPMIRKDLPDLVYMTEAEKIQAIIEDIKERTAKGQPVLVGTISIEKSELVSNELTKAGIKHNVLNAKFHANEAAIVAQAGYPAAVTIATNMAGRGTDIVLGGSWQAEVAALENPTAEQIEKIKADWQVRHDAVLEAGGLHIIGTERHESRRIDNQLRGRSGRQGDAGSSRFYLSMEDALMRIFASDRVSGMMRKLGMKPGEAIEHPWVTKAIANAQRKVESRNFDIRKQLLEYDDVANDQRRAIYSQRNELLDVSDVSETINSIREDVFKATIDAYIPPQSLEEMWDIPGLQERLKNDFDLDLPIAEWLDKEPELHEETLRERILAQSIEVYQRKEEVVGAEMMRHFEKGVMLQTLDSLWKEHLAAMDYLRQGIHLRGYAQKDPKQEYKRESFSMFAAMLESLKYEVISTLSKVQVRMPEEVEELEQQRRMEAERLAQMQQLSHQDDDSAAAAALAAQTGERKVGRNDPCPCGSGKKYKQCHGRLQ
Sialic acid-binding Ig-like lectin 9 (Homo sapiens), sequence (Q9Y336 whole entry): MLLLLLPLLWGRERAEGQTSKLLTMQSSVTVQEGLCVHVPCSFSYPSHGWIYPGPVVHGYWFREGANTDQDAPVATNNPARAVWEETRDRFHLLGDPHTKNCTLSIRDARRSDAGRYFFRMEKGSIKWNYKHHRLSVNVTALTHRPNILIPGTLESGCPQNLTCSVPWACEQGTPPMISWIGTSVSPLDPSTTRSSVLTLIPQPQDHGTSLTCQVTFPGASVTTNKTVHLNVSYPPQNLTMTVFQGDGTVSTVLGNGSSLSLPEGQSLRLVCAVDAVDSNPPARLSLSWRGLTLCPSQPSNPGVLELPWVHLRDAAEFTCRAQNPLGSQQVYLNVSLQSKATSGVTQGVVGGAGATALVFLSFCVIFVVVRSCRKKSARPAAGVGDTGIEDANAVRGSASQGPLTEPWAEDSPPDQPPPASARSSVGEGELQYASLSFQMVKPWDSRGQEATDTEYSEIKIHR

SMILES | Percent Effect [1] [%] | Percent Effect [2] [%] | Percent Effect [3] [%] | Percent Effect [4] [%] | Percent Effect (Trypanosoma cruzi) [%] | Percent Effect [5] [%] | Percent Effect [6] [%] | Percent Effect (Homo sapiens) [%] | Percent Effect [7] [%] | Percent Effect [8] [%] | Percent Effect [9] [%]
CC(=O)N(Cc1ncc(C)o1)C1CCN(CCNC2CCCCC2)C1 (configuration not stated) | -1.61 | 2.7 | 2.29 | -9.81 | -9.68 | 0.744 | 13 | 18.4 | -2.15 | -3.7 | -7.63
Cc1cccc(CNC2CCCc3c2cnn3C)c1 (configuration not stated) | 2.29 | -5.41 | -6.19 | 5.27 | 5.38 | 0 | 3.6 | -2.08 | 0.493 | 6.17 | -2
Cc1nc(CCCNC(=O)C2CC(=O)N(C3CC3)C2)sc1C (configuration not stated) | 6.83 | 16.4 | -10.9 | 5.44 | 1.59 | -10.8 | 16.9 | 25.5 | 8.33 | 28.4 | 2.71
O=C(c1ccncn1)N1CCO[C@H]2[C@@H](OCc3cccnc3)CC[C@@H]21 | -1.55 | 8 | -0.169 | 5.8 | -3.48 | -23.8 | 8.72 | 2.92 | -6.25 | 7.5 | -6.65
CO[C@H]1CN(C(=O)c2ccccn2)[C@@H]2CCCO[C@H]12 | -0.127 | -2.7 | 2.92 | 0.754 | -2.25 | 1.59 | 17.5 | 0.992 | 0 | 5.13 | 3.83
Cc1ccc(CN2CCc3ncnc(-c4cccnc4)c3CC2)o1 | -3.48 | -2.67 | 0.55 | 8.87 | -0.772 | -5.91 | 8.72 | -10.7 | 2.08 | 0 | -3.74
Cc1cccc(C(=O)Nc2ccc(OC3CCN(C)CC3)cc2)c1 | -3.56 | 7.79 | 6.98 | 12 | 7.57 | 22.1 | 7.82 | -1.95 | 5.38 | 13.6 | -8.12
Cc1ccc(C(NC(=O)CC2CCN(C(C)C)CC2)C(=O)O)cc1 (configuration not stated) | -4.94 | 2.7 | -0.654 | -0.948 | 1.74 | 0.476 | 1.55 | 0.454 | 2.65 | 9.76 | 0.336
CC(=O)N1CCN(C)CC(COCc2ccccc2)C1 (configuration not stated) | -5.71 | 12.2 | 7.92 | 3.51 | 4.54 | -2.09 | -1.09 | 6.97 | 4.3 | 6.49 | -11.4
CCN(C)c1ccc(C(=O)N(CCOC)Cc2ccccn2)cc1 | -4.29 | 21.3 | -3.55 | 21.4 | 7.89 | 38.5 | 15.2 | 20.7 | 6.01 | 21 | -5.22
O=C1[C@@H]2CCN(Cc3ccncc3)C[C@@H]2OCCN1c1ccccc1 | -4.52 | 8 | 4.63 | 0.633 | 4.33 | -3.5 | 15.6 | -13.1 | 8.51 | 14.1 | -5.17
Cn1nccc1-c1ccc2nc(C3CCN(CCO)CC3)nn2c1 | -3.12 | 13.3 | 0.376 | 3.71 | 1.35 | -54.7 | 13.5 | 3.01 | 5.21 | 22.5 | -7.82
c1csc(-c2nc(CN3CCOC(Cn4cncn4)C3)cs2)c1 (configuration not stated) | -4.12 | 7.89 | -2.14 | 1.07 | -3.83 | 0 | 15.5 | -10.6 | 4.43 | 6.17 | -6.35
N#Cc1ccccc1CN1CCCCC1Cn1cncn1 (configuration not stated) | -0.27 | 13.5 | -13.3 | -8.54 | -5.38 | 0 | -0.54 | 15.9 | 9.36 | 13.6 | -5.63
CC(C)Cc1noc(CN2CCCC(Cn3cncn3)C2)n1 (configuration not stated) | -4.29 | 16.2 | -4.96 | 16.6 | 3.25 | 2.03 | 7 | 13.5 | 11.9 | 28.1 | -7.85
COc1cc(CNC2CCc3nc(C(C)C)nn3C2)cc2c1OCO2 (configuration not stated) | -3.28 | 2.63 | -0.342 | 1.45 | -0.28 | 3.24 | -0.592 | -4.24 | 1.48 | -6.17 | -3.88
Cc1cc(F)ccc1CN1CCCC2(C1)OCCO2 | -1.89 | 2.7 | -1.85 | -3.22 | 0.391 | 1.67 | 6.34 | 1.71 | 2.97 | -3.66 | -3.73
O=S(=O)(NCC1CCN(c2cnccn2)CC1)c1c(F)cccc1F | 0.613 | 5.2 | -0.808 | -3.89 | -5.82 | 9.68 | 5.74 | 8.19 | 3.17 | 6.41 | -7.48
CCc1nc(C2CCCN2Cc2nccn2Cc2ccccc2)no1 (configuration not stated) | -0.608 | 0 | 1.64 | 13.2 | 2.25 | 0.21 | 9.13 | 10.5 | 2.86 | 2.35 | 4.26
Cc1cc(C)c2nc(CN3CCOC(CCO)C3)cc(O)c2c1 (configuration not stated) | -2.9 | 2.7 | -1.47 | 5.2 | 0.965 | -2.38 | 10.3 | -6.99 | 4.76 | 14.6 | -1.34
COc1cc2cc(C(=O)O)n(C)c2c(OC)c1OC | 2.1 | -9.33 | 13.7 | 8.78 | -4.71 | -5.46 | 13.9 | 1.84 | -3.17 | -5.13 | -10
Cc1noc(Cl)c1CCC(=O)N1CCN(c2ncccn2)CC1 | -1.95 | 10.5 | -1.41 | -4.66 | -11.1 | 5.75 | 7.02 | 21.6 | 5.42 | 13.6 | 1.74
